Screening results as filed in PubChem.
Rango dissoc inh – inhibitors of RanGTP-induced Rango-importin beta complex dissociation; O95149+P62826; Biochemical FRET Rango-importin beta, RanGTP-induced dissociation; Potency, µM (doses to about 46.1 µM), without a hit: at the highest dose activity change, negative = inhibition; 340,000 tested, 0.071% active; note: potency is the fitted concentration of half-maximal effect; % of control where 0% means no effect; nearly all actives have a fitted effect of over 45% in size
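Quantitative HTS using a FRET biosensor: 0.1 uM Rango, 0.25 uM importin beta, 0.6 uM Ran, 2 mM GTP, 0.2 uM RCC1 final, PBS with DTT, Tween-20 and BSA. Post-read taken 45 min after Ran addition.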
KCNH2 3.1 block – KCNH2 3.1 (human) potassium channel inhibition; AID 720553; 340,000 tested, 0.95% active; U2OS KCNH2 3.1, thallium flux FluxOr; stronger effect = lower value; activity change, % (tested at about 1.8 µM);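 active = maximum activity change below -70%; inconclusive = maximum activity change from -70% to -50%; inactive = maximum activity change above -50%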;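 note: thallium influx rate constant from kinetic fluorescence after stimulation buffer; % is set by controls: 0 for no effect and ±100 for the full control effect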
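Virally transduced U2OS (3.1 isoform, 4 h infection in dark at RT) → overnight 37 C → FluxOr + Red40 in HBSS/HEPES, 45 min → stimulation buffer, 2 min kinetic read → rate constant vs DMSO controls.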
hERG WT inh – blocks the wildtype human KCNH2 potassium channel; 340,000 tested, 0.37% active; AID 720551; activity change, % at 1.84 µM; Q12809; U2OS, BacMam KCNH2, thallium flux FluxOr; stronger effect = lower value;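 active = maximum activity change below -70%; inconclusive = maximum activity change between -70% and -50%; inactive = maximum activity change above -50%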; note: % is set by controls: 0 for no effect and ±100 for the full control effect
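U2OS cells were transduced with wild-type KCNH2 virus (2.03 x 10^8 / mL) for 4 h at room temperature, then cultured overnight at 37 C. Thallium flux was read with FluxOr dye. Rate constants were normalized to DMSO controls.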
CCT modulator – changes cytosolic chaperonin activity | purified chaperonin ATPase assay, HTRF ADP detection, 30 min | activity change, % (concentration not given with the values), hits read low | 360,000 tested, 0.3% active | AID 651819; in the data active = activity change below about -30%; note: % is set by controls: 0 for no effect and ±100 for the full control effect
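TRiC at 40 or 20 nM final (batch-dependent) in 30 mM Tris pH 7.4, 100 mM KCl, 5 mM MgCl2, 1 mM DTT, with compound at single 76 uM and 10 uM ATP, 30 min at 37 deg C. ADP detected by HTRF Transcreener, 665/615 ratio.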
MmCpn inh – M. maripaludis TRiC chaperonin inhibition. Potency, µM (highest dose often 76.9 µM), inactives show at the highest dose activity, negative = inhibition, actives largely listed as inhibitors. purified Mm-Cpn ATPase, ADP Transcreener TR-FRET. AID 504842. 330,000 tested, 0.031% active; active = well fitted inhibition curve with a large enough effect; inconclusive = small, poorly fitted or top-dose-only effect; note: potency is the fitted concentration of half-maximal effect; % is set by controls: 0 for no effect and ±100 for the full control effect; nearly all actives have a fitted effect of over 80% in size
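Measured: ADP formation by purified Mm-CPN. Conditions: 25 nM protein, 10 uM ATP, Tris pH 7.4 with Mg2+, K+ and DTT, 37°C for 30 min. Detection: Transcreener HTRF after 30 min at room temperature.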
Rango complex inh – Rango-importin beta binding inhibition; Q14974; Rango CFP/YFP FRET sensor + importin beta, 45 min; Potency, µM (series often up to 92.2 µM), inactives show top-dose inhibition of complex formation; 340,000 tested, 0.031% active; AID 540263;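 note: potency is the fitted concentration of half-maximal effect; 0% = DMSO wells and 100% = buffer wells lacking importin beta; nearly all actives have a fitted effect of over 15% in size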
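Inhibition scored from the CFP 486 nm/YFP 530 nm FRET ratio 45 min after adding 0.125 microM importin beta to 50 nM Rango biosensor preincubated 5 min with compound (room temperature, PBS with DTT, Tween-20, BSA). No-importin wells as positive control.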
Starred values were filed as active, the others as inactive; ? = inconclusive; / = no result given; [ ] = dose if it differs, or a comment. Most compounds without a hit are left out; they make up all but 1.4% or so of the library. Unless noted, calls come from the whole dose curve.

SMILES	Rango dissoc inh	KCNH2 3.1 block	hERG WT inh	CCT modulator	MmCpn inh	Rango complex inh
CCOc1ccc(C(=O)CCC(=O)N(CC)CC(=O)NCc2ccc(Cl)cc2)cc1	-3.4%	-1.6	-159.9*	-4.4	-19.7%	4.8%
O=C(c1nc(SCc2ccc([N+](=O)[O-])cc2)n2ccccc12)C(F)(F)F	0.3%	-71.1*	20.2	-1.7	1.2%	0.9%
COCc1c(C(=O)Nc2cccc(S(=O)(=O)N3CCCCC3)c2)oc2ccccc12	-16.8%	-16.9	7.2	-74.1*	-1.7%	0.1%
CCn1c(=O)c(C(C)=O)nc2ccccc21	?	0.5	-5.2	-0.5	-3.5%	?
CCOc1ccc(NC(=O)CCC(=O)NNC(=O)COc2ccc(C)cc2Br)cc1	3.5%	-22.6	32.2	-36.4*	1.1%	-0.4%
CC(=O)NCC1CCCN(C(=O)c2oc3c(F)cccc3c2C)C1 (centres undefined)	4.5%	-125.6*	-16.3	-1.6	-0.6%	-0.3%
COc1ccc(CN2CCN(Cc3cc4ccccc4o3)CC2CCO)cc1C (centres undefined)	-20.3%	-70.8*	-5.2	-1.1	-1.0%	?
COc1ccccc1-c1csc(N2CCC(C(N)=O)CC2)n1	/	/	/	/	1.5%	/
CCCCCn1c(=O)c(C(=O)c2ccccc2)nc2ccccc21	-5.6%	-78.2*	-119.9*	0.0	-3.6%	3.6%
C=CCNC(=S)Nc1cccc2[nH]ncc12	19.8%	6.7	4.4	-32.4*	-2.6%	-0.4%
CCCc1cc(=O)oc2cc(C)cc(OCC(=O)NC(Cc3ccc(Cl)cc3)C(=O)O)c12 (centres undefined)	2.3%	-26.9	-4.3	0.8	-0.2%	0.8%
COc1ccccc1-c1c(C)nn2c(N3CCCCCC3)cc(C)nc12	18.2%	10.9	-249.7*	1.5	1.0%	-1.7%
COc1ccccc1C1CCN(Cc2ccc(C)cc2)CC1	-1.8%	-83.5*	38.6	1.4	0.2%	1.2%
COc1ccccc1N(Cc1ccccc1)S(=O)(=O)c1cccc(C(=O)Nc2cccc(C)n2)c1	-7.0%	8.0	-0.3	-1.1	1.9%	0.8%
CC(=O)Nc1ccc(S(=O)(=O)Nc2cccc(-c3cn4c(n3)SCC4)c2)cc1	6.6%	22.1	-36.4	-0.7	3.1%	-2.8%
CCc1ccc(NC(=O)c2sc3nc4n(c(=O)c3c2C)CCC4)cc1	-1.9%	-90.6*	7.9	2.6	-1.0%	1.2%
CC1=NN(c2ccc(C(=O)OC(C)C)cc2)C(=O)/C1=C\C=C\c1ccco1	-5.3%	-194.1*	-201.6*	-0.1	1.7%	1.8%
CC1(C)NC(=O)N(CC(=O)OCC(=O)Nc2cccc(S(N)(=O)=O)c2)C1=O	-8.4%	13.6	/	0.8	-0.2%	-3.6%
COc1ccc(N(C)S(=O)(=O)c2cccc(C(=O)OCC(=O)N(C)c3ccccc3)c2)cc1	-1.1%	13.0	-48.0	-1.9	1.8%	1.4%
Cc1ccc(NC(=S)NCCN(C2CCCCC2)C2CCCC2)cc1	20.2%	-72.9*	1.0	0.0	1.7%	-0.7%
COc1ccccc1Cc1c(-c2ccco2)nc2c(C)cc(Br)cn12	/	/	/	0.9	/	/
N=C1c2c(cc(=O)n3c2[nH]c2ccccc23)CN1CCN1CCOCC1	20.6µM*[inhibitor]	5.3	22.0	-0.5	-2.3%	?
COc1cc2c(cc1OC)C(c1ccc(-c3ccc(Cl)cc3Cl)o1)=NCC2	-14.2%	-114.7*	-4.1	-3.0	-0.1%	?
Cc1cc(Cl)ccc1OCC(O)CNCCc1ccc(S(N)(=O)=O)cc1 (centres undefined)	10.1%	-98.5*	?	-0.4	5.4%	-3.6%
